Screens from PubChem BioAssay.
Sampled rows, rich in hits. Any-hit rate of the full collection: about 5%.
PREPL inh – human PREPL enzyme inhibition; hit rate 0.68% among 320,000; inhibition, % at 5.96 µM; AID 2751; Q4J6C6; recombinant PREPL, fluorescence polarization activity-based probe; in the data active = inhibition above about 43%;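 note: 0% = enzyme with DMSO and 100% = wells lacking enzyme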
ALR H2O2 inh – blocks human ALR sulfhydryl oxidase activity; purified ALR, DTT oxidation, H2O2 HRP-luminol luminescence; hit rate 3.8% among 290,000; AID 485317; P55789; inhibition, % (test concentration not listed);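 active = mean replicate inhibition above about 79%, with every replicate also reaching it, limit read from the data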
AI-2 QS modul – Vibrio harveyi AI-2 quorum sensing modulation | hit rate 0.4% among 300,000 | Vibrio harveyi JMH597 AI-2 luminescence/OD600 ratio, 9 h; stronger effect = lower value; strain lacks LuxN and CqsS sensors; 0 = neutral-control median | AID 2094 | activity change, % at 7.5 µM; in the data active = activity change below about -75%, passing the limit was not always enough;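 note: luminescence divided by OD600 gain over 9 h not by final OD600 alone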
CHT PAM – human CHT allosteric activation | B-score at 10 µM | hit rate 0.49% among 310,000 | CHT-expressing cells, membrane potential dye, choline EC20; stronger effect = higher value; LV-AA mutant CHT in HEK293 cells;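 active = initial fluorescence not abnormally high and integrated response B-score, plate-corrected, over 3 SD above library mean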
Target sequence (Q9GZV3 whole entry, looked up): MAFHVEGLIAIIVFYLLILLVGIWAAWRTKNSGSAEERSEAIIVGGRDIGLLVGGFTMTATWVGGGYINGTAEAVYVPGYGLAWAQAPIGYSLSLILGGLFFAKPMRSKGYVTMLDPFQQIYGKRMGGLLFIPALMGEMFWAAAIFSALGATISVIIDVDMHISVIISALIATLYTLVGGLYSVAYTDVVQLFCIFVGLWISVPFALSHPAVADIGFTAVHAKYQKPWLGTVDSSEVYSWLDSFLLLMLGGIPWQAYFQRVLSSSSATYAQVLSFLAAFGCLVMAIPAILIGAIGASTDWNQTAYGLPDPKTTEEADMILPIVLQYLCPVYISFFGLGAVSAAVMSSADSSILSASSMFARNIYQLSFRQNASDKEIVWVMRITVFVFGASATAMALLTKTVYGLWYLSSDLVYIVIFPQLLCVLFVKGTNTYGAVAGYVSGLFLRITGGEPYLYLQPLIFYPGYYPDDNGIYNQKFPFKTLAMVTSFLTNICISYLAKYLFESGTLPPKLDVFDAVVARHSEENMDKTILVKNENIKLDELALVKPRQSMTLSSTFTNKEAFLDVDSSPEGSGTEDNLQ
CHT block – inhibitors of human choline transporter CHT. AID 488975. B-score at 10 µM. Q9GZV3. hit rate 0.86% among 310,000. CHT-expressing cells, membrane potential dye, choline response; stronger effect = lower value;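 active = B-score over 3 SD under the library average, and starting fluorescence ratio not unusually high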;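 note: choline stimulus applied at its EC90 after an EC20 pre-addition; B-score computed on integrated fluorescence ratio after choline addition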
* = called active by the depositor; i = inactive; ? = inconclusive; . = not tested or not shown.

SMILES | PREPL inh | ALR H2O2 inh | AI-2 QS modul | CHT PAM | CHT block
CCCCOc1ccc(C(=O)OCC(=O)N2CCOCC2)cc1 | -1 | -1 | 26 | i | i
Cc1ccc2nc3n(c2c1)CCCN3 | 2 | 31 | 4 | i | i
CCNc1ccc(S(=O)(=O)N(C)C)cc1NCC(=O)Nc1ccccc1Cl | -3 | 99* | -3 | i | i
O=C(NC1=NCCS1)c1cc(-c2ccc(F)cc2)nc2ccccc12 | -5 | 0 | 40 | i | i
Cc1ccc(C(=O)OC2OC(=O)C(Cl)=C2N2CCOCC2)cc1 (centres undefined) | 43* | 55 | 15 | i | i
c1ccc(Nc2cc(Nc3ccccc3)[nH]n2)cc1 | 18 | 61 | -88* | i | i
CCOc1cc(CNc2cccc3ccccc23)cc(Br)c1OCC(=O)NC(C)(C)C | 57* | -10 | 9 | i | i
COc1cc(/C=C/C(=O)CC(=O)/C=C/c2ccc(O)c(OC)c2)ccc1O | 12 | 35 | -6 | i | i
COc1ccc2cnnc(SCC(=O)Nc3ccc(C(C)=O)cc3)c2c1OC | -3 | 74 | -2 | i | i
C/C(CC1CC(COCC(C)C)OC1=O)=N\Nc1nc(-c2ccccc2)cs1 (centres undefined) | 5 | 98* | 18 | i | i
OCC(O)CN1CCN(c2ccccc2)CC1 (centres undefined) | 0 | ? | 9 | i | i
Cc1cc(NC(=O)CSc2c[nH]c3ccccc23)no1 | -4 | 99* | 7 | i | i
Cc1cccn2c(=O)nc(SCC(=O)Nc3cccc4ccccc34)nc12 | 12 | 85* | 12 | i | i
O=C(Cc1ccccc1)N1CCN(S(=O)(=O)c2cccc([N+](=O)[O-])c2)CC1 | 6 | 1 | 20 | i | i
Cc1noc(C)c1CSCC(=O)Nc1nc2ccc(S(C)(=O)=O)cc2s1 | 10 | 97* | -72 | i | i
CCOC(=O)COc1ccccc1/C=C\[N+](=O)[O-] | 3 | 23 | -90* | i | i
Cc1cc(C(=O)Nc2nnc(-c3ccccc3)s2)no1 | 6 | 93* | 4 | i | i
CCN(CC)c1ccc(NC(=O)Cn2cc3c(n2)CCC(C)C3)c(C)c1 (centres undefined) | 3 | 99* | 20 | i | i
C/C(=N\NC(=O)CSCc1ccccc1Cl)c1cc(O)ccc1O | -3 | 98* | 19 | i | i
CN(C)c1ccc(NC(=O)CC(NCc2ccccn2)C(=O)O)cc1 (centres undefined) | 18 | 100* | 20 | i | i
COc1cccc(N2CCN(C(=O)c3c(C)nn(-c4ccccc4)c3C)CC2)c1 | 6 | 35 | 20 | i | i
Cc1ccc(Nc2cc(C)c(O)c(C)c2)cc1 | 25 | 52 | 2 | i | i
COc1ccc(Nc2nc(Cl)nc(N3CCN(c4ccc(OC)cc4)CC3)n2)cc1 | 11 | -1 | 28 | i | i
CSc1ccc(CN(C)CC(=O)NC(C)c2ccccc2)cc1 (centres undefined) | -13 | 0 | 17 | i | i
Cc1n[nH]c(=O)c2c(NC(=O)CSc3nn(-c4ccccc4)c(=S)s3)oc(C)c12 | 20 | 99* | 4 | i | i
SMILES | PREPL inh | ALR H2O2 inh | AI-2 QS modul | CHT PAM | CHT block
O=C(Nc1ccccc1C(=O)O)c1cccc(NS(=O)(=O)c2ccc(Br)cc2)c1 | -4 | 13 | 24 | i | i
CC(C)c1ccc(/C=C2\CC/C(=C\C=N\N(C)C)C2=O)cc1 | 18 | 96* | 22 | i | i
C/C(=N\NC(=O)Cc1cccn1C)c1cccs1 | -1 | 16 | 29 | i | i
CCCCN(C(=O)CSc1ncn[nH]1)c1c(N)n(Cc2ccccc2)c(=O)[nH]c1=O | 18 | 2 | . | . | .
CCC(C)c1ccc(NC(=O)c2ccco2)cc1 (centres undefined) | . | 7 | -6 | i | i
CCOC(=O)c1cnc2c(-c3cccc(Br)c3)cnn2c1C | 4 | -2 | 8 | i | i
Cc1nc2ccccn2c1C(=O)NNC(=S)Nc1ccccc1 | 6 | 97* | 36 | i | i
Nc1ccccc1SC/C=C/CSc1ccccc1N | 10 | 99* | -43 | i | i
CCCCC/C=C\C/C=C\C/C=C\C/C=C\CCCC(=O)O | -11 | 97* | . | i | i
Cc1n[nH]c(C)c1N1C(=O)c2cccc3cc(Br)cc(c23)C1=O | -1 | -7 | 28 | i | i
O=C(NCc1ccccc1Cl)C1CCCN(S(=O)(=O)c2cnc[nH]2)C1 (centres undefined) | -5 | 94* | 27 | i | i
CC(=O)N1CCN(c2ccc(NS(=O)(=O)c3ccc(C)cc3)cc2)CC1 | 31 | 39 | 14 | i | i
COc1ccc(C(=O)CC(SCC(NC(C)=O)C(=O)O)c2ccc(Cl)cc2)cc1OC (centres undefined) | -8 | 92* | 17 | i | i
CCC1(c2ccc(Cl)cc2)NC(=S)N(c2ccc(C)c(C)c2)N1 (centres undefined) | -3 | 97* | 4 | i | i
CCOC(=O)c1[nH]c2ccc(OC)cc2c1NS(=O)(=O)c1ccc(Cl)s1 | -39 | 66 | -84* | i | i
O=C(CSc1nc(=O)[nH]c2c1CCCC2)Nc1ccc(F)cc1F | -7 | 39 | 11 | i | i
CC(Oc1ccc(Br)cc1)C(=O)N(C)CC(=O)Nc1ccc(N2CCOCC2)cc1 (centres undefined) | 5 | 99* | 23 | i | i
COc1ccc(SCCCn2c(=O)c3c(ncn3C)n(C)c2=O)cc1 | -11 | . | 17 | i | i
O=C1NC(=S)SC1=C1CCCCCC1 | 10 | 3 | 19 | i | -6*
COc1ccc(NCC(=O)N/N=C/C2CCCCC2)cc1 | 5 | 92* | -4 | i | i
NC(=O)SCC(=O)Nc1ccc(Cl)cc1 | 21 | 99* | 53 | i | i
CCn1c(CSc2nc3ccccc3s2)nnc1SCC(=O)c1ccc(Cl)cc1 | -8 | 12 | 17 | i | i
CCOC(=O)N1CCN(C(=O)COC(=O)c2ccc(S(=O)(=O)N(CC)CC)cc2)CC1 | 4 | -19 | 3 | i | i
COc1ccc(Nc2c3c(nc4ccccc24)CCC3)c(OC)c1 | 24 | 99* | 34 | i | i
CCCCCCSc1cccc(-c2nc3ccc(C)cn3c2NC2CCCCC2)c1 | 8 | . | 14 | i | i
Cc1nn(Cc2ccc(Cl)cc2)c(C)c1N | 19 | 94* | 26 | i | i
Cc1cnc(=O)[nH]c1SCc1ccc([N+](=O)[O-])cc1 | -1 | 99* | 31 | i | i
Cc1nn(-c2ccccc2)c2c1C(c1ccc([N+](=O)[O-])cc1)N1C(=N2)C(=O)Nc2ccccc21 (centres undefined) | 6 | . | 17 | i | i
Cc1ccc(C)c(N2CCN(C(=O)C3CCCN(S(=O)(=O)c4cnc[nH]4)C3)CC2)c1 (centres undefined) | 3 | 97* | 34 | i | i
C/C(=C\C(=O)OCCCCCCCCC(=O)O)C[C@@H]1OC[C@H](C[C@@H]2O[C@H]2[C@@H](C)[C@H](C)O)[C@@H](O)[C@H]1O | 2 | 4 | -173* | i | i
